Screening results: PubChem BioAssay, National Center for Advancing Translational Sciences (NCATS)
VP16 counter – Gal4-VP16 reporter inhibition counter-screen; AID 2546; 310,000 compounds, 3.5% hits; Drosophila S2 Gal4-VP16 UAS-luciferase, luminescence, 20 h; Potency, µM (titrated, usually from 53.6 µM), hits mostly inhibitors;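 note: Gal4-VP16 expression switched on by copper sulfate through the metallothionein promoter; nearly all actives have a fitted effect of over 50% in size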
RORgamma inh – inhibitors of mouse ROR gamma transcriptional activity; P51450; Drosophila S2 Gal4-RORgamma UAS-luciferase reporter, 20 h; Potency, µM (highest dose often 53.6 µM), actives largely listed as inhibitors; 310,000 compounds, 5.4% hits; AID 2551; note: nearly all actives have a fitted effect of over 60% in size
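ROR gamma transcriptional activity was tracked as Gal4-UAS luciferase output in stably transfected Drosophila Schneider cells, with compound added 1 hr before 700 uM copper sulfate induction and a 20 hr ambient-temperature incubation.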
B2AR arrestin – agonists driving beta-arrestin recruitment to human beta2-adrenergic receptor; P07550; beta-arrestin recruitment to beta2AR, cell-based reporter; Potency, µM (doses to about 46.1 µM), actives largely listed as activators; 330,000 compounds, 0.02% hits; AID 492947; note: nearly all actives have a fitted effect of over 65% in size
ELG1 DNA repair – ELG1-dependent DNA repair inhibition; HEK293T ELG1-luciferase reporter, luminescence, 16 h; DNA damage induced by 5-fluorouridine; Potency, µM (series often up to 46.1 µM), hits mostly inhibitors; 330,000 compounds, 2.3% hits; AID 504467; note: nearly all actives have a fitted effect of over 55% in size
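Overnight (16 hr) co-exposure of 2,000 cells/well to 5-fluorouridine and compound at 37 °C preceded detection. Luciferase was quantified via ONE-Glo luminescence; loss of signal denotes inhibition.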
TSHR antagonist – blocks TSH signaling through the human TSH receptor | P16473 | 330,000 compounds, 0.2% hits | activity change, negative = inhibition, % at 11.5 µM | TSHR-expressing cells, TSH-stimulated cAMP HTRF, 2 h; stronger effect = lower value | AID 504810;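 active = activity change below a set negative limit, meaning inhibition stronger than a set level, cut at about -70% in these data; inconclusive = activity change between two set negative limits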
Target sequence (P16473 whole entry, looked up): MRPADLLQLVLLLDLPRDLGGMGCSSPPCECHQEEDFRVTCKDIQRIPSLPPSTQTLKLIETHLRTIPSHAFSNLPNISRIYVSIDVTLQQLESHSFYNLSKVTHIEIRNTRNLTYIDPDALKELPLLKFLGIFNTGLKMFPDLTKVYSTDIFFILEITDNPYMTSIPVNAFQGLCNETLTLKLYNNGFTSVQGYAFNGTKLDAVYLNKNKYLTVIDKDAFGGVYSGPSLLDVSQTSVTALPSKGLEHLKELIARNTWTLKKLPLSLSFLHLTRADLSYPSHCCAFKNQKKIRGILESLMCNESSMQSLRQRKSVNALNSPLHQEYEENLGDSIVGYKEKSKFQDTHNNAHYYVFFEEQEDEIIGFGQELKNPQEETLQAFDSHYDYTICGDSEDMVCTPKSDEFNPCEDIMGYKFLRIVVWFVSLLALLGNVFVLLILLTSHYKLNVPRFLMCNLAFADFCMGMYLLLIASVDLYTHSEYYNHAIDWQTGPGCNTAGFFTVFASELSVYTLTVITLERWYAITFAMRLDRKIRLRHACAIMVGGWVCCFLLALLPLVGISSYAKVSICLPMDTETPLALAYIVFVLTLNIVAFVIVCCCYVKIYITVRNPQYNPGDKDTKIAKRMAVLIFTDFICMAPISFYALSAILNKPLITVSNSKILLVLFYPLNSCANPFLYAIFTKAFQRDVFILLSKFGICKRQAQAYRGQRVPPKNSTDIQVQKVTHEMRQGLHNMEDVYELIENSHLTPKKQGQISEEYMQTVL
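Antagonism was scored as loss of TSH-driven cAMP in TSHR cells, stimulated with 4nM TSH (EC80) for 2 hours at 37 deg C and detected by homogeneous HTRF competition immunoassay.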
Hits are given with their value; 0 = inactive; ? = inconclusive; - = not tested or not shown; [ ] = dose if it differs, or a comment. Rows were chosen to be rich in hits. Some 7.5% of all compounds tested hit in one or more screens of this group. Unless noted, calls come from the whole dose curve; as a rule, active = well fitted curve in the direction sought with a large enough effect; inconclusive = small, poorly fitted or top-dose-only effect, or another doubt; inactive = no such curve, though single readings can be large; an effect the other way counts as inactive or inconclusive.

SMILES | VP16 counter | RORgamma inh | B2AR arrestin | ELG1 DNA repair | TSHR antagonist
CCN(CC)S(=O)(=O)c1ccc(N2CCOCC2)c(NC(=O)c2ccc3ccccc3c2)c1 | 0 | 0 | 0 | 15µM | 0
CCc1nnc(NC(=O)CSc2nnc(-c3ccccc3O)o2)s1 | 1.1µM | 0.11µM | 0 | 0 | 0
COc1cc(SC)ccc1C(=O)Nc1ccccc1 | 0 | 0 | 0 | ? | 0
COC(=O)C1C(C)OC(=O)NC1c1ccccc1 (centres undefined) | 0[10 µM] | 0[10 µM] | - | - | -
Cc1oc2c(c1C(=O)c1ccccc1)C(=O)C(=O)c1ccccc1-2 | 3.2µM | 2.8µM | 0 | ? | ?
CCOC(=O)C(=Cc1ccc(F)cc1)C(=O)OCC | ? | 10µM | 0 | ? | 0
CC(=O)Nc1ccc(SCC(c2ccccc2)N2CCN(C)CCC2=O)cc1 (centres undefined) | 0 | 0 | - | - | -
CCOC(=O)c1c(C)[nH]c(C(=O)OCC(=O)N(CC(C)C)C2CCS(=O)(=O)C2)c1C (centres undefined) | - | - | 0 | 0 | 0
C=CCc1c(C)nc(SC)nc1Nc1ccc(C(C)=O)cc1 | 0 | 0 | 0 | 7.3µM | 0
O=C(Nc1cccnc1)c1cccc(S(=O)(=O)Nc2cccc(Cl)c2)c1 | - | - | 0 | ? | 0
Cc1ccc(NC(=O)CCNC(=O)c2ccc([N+](=O)[O-])cc2)cc1S(=O)(=O)N(C)C | 0 | 0 | 0 | 13µM | 0
CC(=O)Nc1ccc(S(=O)(=O)NC2CC(=O)N(c3ccc4c(c3)OCCO4)C2)cc1 (centres undefined) | - | - | 0 | 0 | 0
Cc1ccc(S(=O)(=O)N2CCN(c3ncnc4sccc34)CC2)cc1 | 5µM | ? | 0 | 9.2µM | 0
COc1cc(OC)c(C2CC(=O)N3CN(C)CSC3=C2C#N)cc1OC (centres undefined) | 0 | 0 | 0 | 0 | 0
Cc1cnc(CNc2nc(-c3cccc(NS(C)(=O)=O)c3)nc3ccccc23)cn1 | 0 | 0 | - | - | -
CCCCn1c(SCC(=O)Nc2nnc(C)s2)nc2c1c(=O)n(C)c(=O)n2C | 0 | 0 | 0 | 0 | 0
Cc1cnc(C(=O)NC(Cc2ccccc2)c2ccccc2)cn1 (centres undefined) | 0 | 0 | 0 | 0 | 0
CCCc1cc(C(=O)N/N=C/c2ccc(C)o2)c2ccccc2n1 | 0 | 10µM | 0 | 0 | 0
CN(Cc1ccco1)c1ccnc(-c2ccccc2C(F)(F)F)n1 | 0 | 0 | - | - | -
CCOC(=O)C1CCCN(S(=O)(=O)c2ccc(NC(C)=O)cc2)C1 (centres undefined) | 0 | 0 | 0 | ? | 0
O=C(O)c1ccc(NC2=C/C(=N/S(=O)(=O)c3ccccc3)c3ccccc3C2=O)cc1 | 7.9µM | 11µM | 0 | 4.6µM | -74
O=c1ccc2c(OCCCCOc3ccccc3)c3ccoc3cc2o1 | 0 | 0 | - | - | -
O=C1OCCC1N(C(=O)C1CC1)c1cccc(Cl)c1 (centres undefined) | 0 | 0 | - | - | -
CCC(=O)NC(=S)Nc1ccc(N2CCOCC2)cc1 | 0 | 0 | 0 | ? | 0
CC(=O)Nc1cccc(NC(=S)Nc2ccc(F)cc2F)c1 | 0 | 0 | 0 | 0 | 0
SMILES | VP16 counter | RORgamma inh | B2AR arrestin | ELG1 DNA repair | TSHR antagonist
CCCC1(C(=O)OC)C=C2C(=C(C)C(=O)C2C)CN1 (centres undefined) | 0 | 0 | - | - | -
Cc1ccc(-c2c[nH]c(=S)n2-c2ccccc2F)cc1 | 5.01µM | 1.58µM | 0 | 0 | 0
CCCCc1ccc(NC(=S)N2CCCC(C)C2)cc1 (centres undefined) | ? | 5µM | 0 | ? | 0
S=C(Nc1ccc(Oc2ccccc2)cc1)NC1CCCCC1 | 0[0.365 µM] | 2.2µM | 0 | 0 | ?
CC(C)(C)OC(=O)CNC(=O)c1[nH]cnc1C(=O)Nc1ccc(Cl)cc1 | 13µM | 4.5µM | 0 | 0 | 0
CCOC(=O)C(=Cc1ccc(Br)cc1)C(=O)OCC | ? | 14.1µM | 0 | ? | 0
COC(=O)NC(c1cccc(C)c1)C(C(C)=O)C(=O)OC (centres undefined) | 0[10 µM] | 0[10 µM] | - | - | -
CC1CN(S(=O)(=O)c2ccc(C(=O)Nc3nnc(-c4ccco4)o3)cc2)CC(C)O1 (centres undefined) | 3.16µM | 1µM | 0 | 18.3µM | 0
O=C(NC(=S)Nc1cc([N+](=O)[O-])ccc1O)c1ccc2c(c1)OCO2 | 2.8µM | 4µM | 0 | ? | 0
